# According to PubChem BioAssay (EPA / NIEHS):
# A structure can be active in one record and inactive in another. Active and inactive are the calls of the source. Rule for the calls: active = hit-call score of the fitted dose curve at least 0.9, where 1 is the maximum; inactive = score below 0.9.
# What was measured:
# [1] = target: Bile acid receptor (Homo sapiens) (UniProt Q96RI1); assay: ATG_IR1_CIS: Attagene CIS-FACTORIAL HepG2 Assay for human Nuclear Receptor Subfamily 1 Group H Member 4 (NR1H4), IR1 submotif (AID 2282946); conditions: IR1 reporter transcription, actives raise or lower the signal
# Sequence of Bile acid receptor (Homo sapiens) (Q96RI1 whole entry, looked up): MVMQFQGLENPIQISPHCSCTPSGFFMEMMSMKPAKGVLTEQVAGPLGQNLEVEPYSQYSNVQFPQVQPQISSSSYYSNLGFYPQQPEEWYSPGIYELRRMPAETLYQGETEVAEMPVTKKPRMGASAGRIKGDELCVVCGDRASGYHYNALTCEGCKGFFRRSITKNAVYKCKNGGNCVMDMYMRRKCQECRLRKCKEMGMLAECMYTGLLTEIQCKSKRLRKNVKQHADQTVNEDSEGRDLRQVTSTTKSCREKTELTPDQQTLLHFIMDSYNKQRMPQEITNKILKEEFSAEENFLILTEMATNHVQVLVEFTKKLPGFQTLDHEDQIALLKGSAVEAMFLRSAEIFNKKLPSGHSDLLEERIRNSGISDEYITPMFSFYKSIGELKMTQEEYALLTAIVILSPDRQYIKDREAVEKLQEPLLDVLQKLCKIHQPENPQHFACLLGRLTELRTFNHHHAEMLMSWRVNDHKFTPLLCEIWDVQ
# How it was run: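 HepG2 cells transiently transfected with multiple cis-promoter-driven reporter units to measure endogenous transcription factor activity; 24 h exposure. Reporter mRNA read by RT-PCR, FAM labelling, HpaI digestion and capillary electrophoresis. Bidirectional fit versus DMSO.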
# [2] = ATG_GRE_CIS: Attagene CIS-FACTORIAL HepG2 Assay for human Glucocorticoid Response Elements (GRE) (AID 2282947); conditions: HepG2 GRE cis-reporter, Attagene multiplex mRNA; actives raise or lower the signal
# How it was run: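 Transiently transfected HepG2 cells carrying GRE cis-reporter units (endogenous TF activity) dosed 24 h; reporter mRNA quantified by RT-PCR, 6-FAM labelling, HpaI digestion and capillary electrophoresis. Bidirectional fit versus DMSO baseline.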
# [3] = ATG_ISRE_CIS: Attagene CIS-FACTORIAL HepG2 Assay for human Interferon Regulatory Factor 1 (IRF1) binding to an Interferon-Stimulated Response Element (ISRE) (AID 2282948); conditions: HepG2 ISRE cis-reporter (Attagene), mRNA transcription readout; actives raise or lower the signal
# How it was run: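 HepG2 cells transiently transfected with multiplexed cis-promoter reporter units; after 24 h compound exposure, reporter mRNA quantified by RT-PCR, FAM labelling, HpaI digestion and capillary electrophoresis. Bidirectional fit versus DMSO baseline.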
# [4] = ATG_M_32_CIS: Attagene CIS-FACTORIAL HepG2 Assay for M32 Transcription Factor (Internal Marker) (AID 2282949); conditions: HepG2 Attagene cis-factorial M32 reporter, mRNA; actives raise or lower the signal;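 note: background control marker of the multiplexed CIS panel rather than a real target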
# How it was run: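 HepG2 cells transiently transfected with multiplexed cis-regulated reporter units, dosed 24 h. Reporter mRNA quantified by RT-PCR, 6-FAM labelling, HpaI digestion and capillary electrophoresis; bidirectional fit vs DMSO.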
# [5] = ATG_M_06_CIS: Attagene CIS-FACTORIAL HepG2 Assay for M06 Transcription Factor (Internal Marker) (AID 2282950); conditions: HepG2 Attagene CIS-FACTORIAL M06 internal marker reporter; actives raise or lower the signal
# How it was run: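 One of many multiplexed endpoints: HepG2 reporter mRNA after 24 h dosing, detected by RT-PCR and capillary electrophoresis fluorescence; gain or loss of signal analysed against DMSO.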
# [6] = target: Hepatocyte nuclear factor 6 (Homo sapiens) (UniProt Q9UBC0); assay: ATG_HNF6_CIS: Attagene CIS-FACTORIAL HepG2 Assay for human Hepatocyte Nuclear Factor 6 (HNF6) (AID 2282952); conditions: HepG2 Attagene cis-factorial HNF6 reporter transcription; actives raise or lower the signal
# Sequence of Hepatocyte nuclear factor 6 (Homo sapiens) (Q9UBC0 whole entry, looked up): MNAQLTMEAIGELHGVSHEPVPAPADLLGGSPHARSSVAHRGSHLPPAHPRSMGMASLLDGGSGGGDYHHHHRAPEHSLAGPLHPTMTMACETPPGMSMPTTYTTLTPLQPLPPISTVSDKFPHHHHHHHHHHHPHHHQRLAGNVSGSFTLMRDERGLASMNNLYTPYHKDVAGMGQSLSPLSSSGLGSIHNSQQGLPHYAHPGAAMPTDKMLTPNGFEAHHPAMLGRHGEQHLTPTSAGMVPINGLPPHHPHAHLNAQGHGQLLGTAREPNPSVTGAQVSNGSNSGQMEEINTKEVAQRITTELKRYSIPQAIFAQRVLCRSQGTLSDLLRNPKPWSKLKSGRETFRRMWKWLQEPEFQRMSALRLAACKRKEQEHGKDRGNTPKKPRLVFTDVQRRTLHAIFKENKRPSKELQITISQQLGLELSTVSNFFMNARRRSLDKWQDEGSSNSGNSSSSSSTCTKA
# How it was run: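 Transiently transfected HepG2 cells expressing cis-regulated reporter transcription units were exposed to chemical for 24 h in a 24-well format. Reporter transcript abundance was determined by fluorescence capillary electrophoresis.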
# [7] = target: Heat shock factor protein 1 (Homo sapiens) (UniProt Q00613); assay: ATG_HSE_CIS: Attagene CIS-FACTORIAL HepG2 Assay for human Heat Shock Transcription Factor 1 (HSE) (AID 2282953); conditions: HepG2 HSE cis-reporter, Attagene RNA transcription; actives raise or lower the signal
# Sequence of Heat shock factor protein 1 (Homo sapiens) (Q00613 whole entry, looked up): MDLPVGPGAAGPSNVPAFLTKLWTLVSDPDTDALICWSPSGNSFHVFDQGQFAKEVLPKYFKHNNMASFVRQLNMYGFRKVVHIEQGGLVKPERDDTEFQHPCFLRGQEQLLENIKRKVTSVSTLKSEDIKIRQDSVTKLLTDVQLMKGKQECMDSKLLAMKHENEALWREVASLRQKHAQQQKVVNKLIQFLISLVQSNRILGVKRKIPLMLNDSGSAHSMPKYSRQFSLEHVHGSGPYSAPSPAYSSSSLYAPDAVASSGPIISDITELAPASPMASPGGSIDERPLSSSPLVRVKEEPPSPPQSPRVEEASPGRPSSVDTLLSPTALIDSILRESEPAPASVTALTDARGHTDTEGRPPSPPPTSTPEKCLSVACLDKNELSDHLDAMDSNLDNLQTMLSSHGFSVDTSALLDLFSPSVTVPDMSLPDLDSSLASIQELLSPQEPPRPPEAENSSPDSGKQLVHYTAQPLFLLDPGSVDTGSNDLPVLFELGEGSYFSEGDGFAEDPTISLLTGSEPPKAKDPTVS
# How it was run: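 Using HepG2 with transfected cis-driven reporter constructs, compound effects on endogenous factor activity are scored as reporter mRNA change at 24 h. Detection: RT-PCR, HpaI digestion, capillary electrophoresis; bidirectional fitting to DMSO.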
# [8] = ATG_MRE_CIS: Attagene CIS-FACTORIAL HepG2 Assay for human Metal Responsive Element (MRE) (AID 2282954); conditions: HepG2 MRE cis-reporter transcription, Attagene multiplex; actives raise or lower the signal
# How it was run: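 HepG2 cells transiently transfected with cis-element-driven reporter units; mRNA measured 24 h after dosing. Reporter transcripts quantified by RT-PCR, FAM labelling, HpaI digestion and capillary electrophoresis; bidirectional fit versus DMSO.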
# [9] = ATG_PBREM_CIS: Attagene CIS-FACTORIAL HepG2 Assay for human Phenobarbital-responsive Enhancer Module (PBREM) (AID 2282955); conditions: HepG2 PBREM cis-reporter, Attagene multiplexed transcription; actives raise or lower the signal
# How it was run: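 Readout: reporter mRNA, fluorescent RT-PCR fragments separated by capillary electrophoresis. System: HepG2 transiently transfected with cis-regulated reporter units. Exposure: 24 h. Analysis: bidirectional, DMSO baseline.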
# [10] = target: Paired box protein Pax-6 (Homo sapiens) (UniProt P26367); assay: ATG_Pax6_CIS: Attagene CIS-FACTORIAL HepG2 Assay for human Paired Box 6 (PAX6) (AID 2282956); conditions: HepG2 CIS-FACTORIAL PAX6 reporter transcription, RNA readout; actives raise or lower the signal
# Sequence of Paired box protein Pax-6 (Homo sapiens) (P26367 whole entry, looked up): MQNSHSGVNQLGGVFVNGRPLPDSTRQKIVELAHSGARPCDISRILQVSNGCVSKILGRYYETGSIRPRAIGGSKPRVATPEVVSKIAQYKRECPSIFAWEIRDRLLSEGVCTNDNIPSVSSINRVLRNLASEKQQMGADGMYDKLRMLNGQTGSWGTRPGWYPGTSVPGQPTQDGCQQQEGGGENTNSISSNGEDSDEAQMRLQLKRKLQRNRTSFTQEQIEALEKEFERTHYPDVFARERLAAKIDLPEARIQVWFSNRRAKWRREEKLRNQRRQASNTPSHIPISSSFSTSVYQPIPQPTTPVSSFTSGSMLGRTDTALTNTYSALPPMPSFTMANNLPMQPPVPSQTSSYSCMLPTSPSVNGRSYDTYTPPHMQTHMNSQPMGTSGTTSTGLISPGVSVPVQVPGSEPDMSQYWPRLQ
# How it was run: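 HepG2 cells transiently transfected with multiplexed cis-promoter reporter units (endogenous TF activity) were dosed for 24 h. Reporter mRNA was quantified by RT-PCR, 6-FAM labeling, HpaI digestion and capillary electrophoresis; bidirectional fitting versus DMSO baseline.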
# [11] = ATG_PXRE_CIS: Attagene CIS-FACTORIAL HepG2 Assay for human Pregnane X Receptor Element (PXRE) (AID 2282957); conditions: HepG2 Attagene CIS-FACTORIAL PXRE reporter, mRNA; actives raise or lower the signal
# How it was run: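 Cis-element reporter mRNA in human hepatoma HepG2 cells is measured 24 h post-dosing by RT-PCR, primer-extension labeling and capillary electrophoresis; gain or loss of signal is fitted relative to DMSO.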
# [12] = ATG_RORE_CIS: Attagene CIS-FACTORIAL HepG2 Assay for human RAR-related Orphan Receptor Element (RORE) (AID 2282959); conditions: HepG2 Attagene cis-factorial RORE reporter, mRNA; actives raise or lower the signal
# How it was run: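 Measured here: transcript induction of a cis-regulated reporter in HepG2 cells transiently transfected via FuGene 6. After 24 h, RNA was processed by RT-PCR and fluorescent capillary electrophoresis; DMSO defined baseline activity.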
# [13] = ATG_Sox_CIS: Attagene CIS-FACTORIAL HepG2 Assay for human SRY-box transcription factor (SOX) (AID 2282960); conditions: HepG2 Attagene cis-factorial SOX reporter, mRNA; actives raise or lower the signal
# How it was run: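 Using transiently transfected HepG2 cells, reporter transcription driven by cis elements was assessed 24 h after dosing. Signal was fluorescence of capillary-separated RT-PCR products, with DMSO defining baseline activity.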
# [14] = target: Transcription factor Sp1 (Homo sapiens) (UniProt P08047); assay: ATG_Sp1_CIS: Attagene CIS-FACTORIAL HepG2 Assay for human Specificity Protein 1 (Sp1) (AID 2282961); conditions: HepG2 Sp1 cis-reporter transcription, actives raise or lower the signal
# Sequence of Transcription factor Sp1 (Homo sapiens) (P08047 whole entry, looked up): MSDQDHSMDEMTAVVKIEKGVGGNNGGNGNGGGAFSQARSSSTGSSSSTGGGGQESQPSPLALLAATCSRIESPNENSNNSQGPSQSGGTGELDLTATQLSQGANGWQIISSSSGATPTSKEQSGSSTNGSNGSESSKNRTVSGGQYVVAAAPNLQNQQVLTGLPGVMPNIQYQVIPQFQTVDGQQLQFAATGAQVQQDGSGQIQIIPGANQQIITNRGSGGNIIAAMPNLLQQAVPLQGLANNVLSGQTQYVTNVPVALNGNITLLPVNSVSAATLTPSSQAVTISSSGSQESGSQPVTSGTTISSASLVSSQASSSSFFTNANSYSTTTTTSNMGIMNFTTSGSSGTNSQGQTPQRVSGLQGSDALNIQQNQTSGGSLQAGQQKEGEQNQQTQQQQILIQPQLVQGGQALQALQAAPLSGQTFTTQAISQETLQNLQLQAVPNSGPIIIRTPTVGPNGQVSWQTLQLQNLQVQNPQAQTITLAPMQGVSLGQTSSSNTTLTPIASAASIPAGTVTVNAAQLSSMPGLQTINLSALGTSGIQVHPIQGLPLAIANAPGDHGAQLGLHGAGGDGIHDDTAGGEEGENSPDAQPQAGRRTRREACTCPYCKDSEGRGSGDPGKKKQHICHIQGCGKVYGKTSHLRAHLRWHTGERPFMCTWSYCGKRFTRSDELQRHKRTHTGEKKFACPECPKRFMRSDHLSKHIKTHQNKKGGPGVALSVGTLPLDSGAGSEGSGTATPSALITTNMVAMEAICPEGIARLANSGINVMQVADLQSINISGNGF
# How it was run: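 After transient transfection of HepG2 cells with cis-promoter reporter units and 24 h chemical treatment, reporter transcripts were quantified by RT-PCR and capillary electrophoresis fluorescence. Gain- and loss-of-signal fitted against DMSO.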
# [15] = ATG_SREBP_CIS: Attagene CIS-FACTORIAL HepG2 Assay for human Sterol Regulatory Element Binding (SREBP) (AID 2282962); conditions: HepG2 Attagene cis-factorial SREBP reporter, mRNA; actives raise or lower the signal
# How it was run: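 HepG2 cells transiently transfected with multiplexed cis-element reporter units report endogenous transcription factor activity. After 24 h of chemical exposure, reporter mRNA was quantified by RT-PCR, 6-FAM labelling, HpaI digestion and capillary electrophoresis; bidirectional fits used DMSO as baseline.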
# [16] = target: Signal transducer and activator of transcription 3 (Homo sapiens) (UniProt P40763); assay: ATG_STAT3_CIS: Attagene CIS-FACTORIAL HepG2 Assay for human Signal Transducer and Activator of Transcription 3 (STAT3) (AID 2282963); conditions: HepG2, Attagene cis-factorial STAT3 reporter transcription; actives raise or lower the signal
# Sequence of Signal transducer and activator of transcription 3 (Homo sapiens) (P40763 whole entry, looked up): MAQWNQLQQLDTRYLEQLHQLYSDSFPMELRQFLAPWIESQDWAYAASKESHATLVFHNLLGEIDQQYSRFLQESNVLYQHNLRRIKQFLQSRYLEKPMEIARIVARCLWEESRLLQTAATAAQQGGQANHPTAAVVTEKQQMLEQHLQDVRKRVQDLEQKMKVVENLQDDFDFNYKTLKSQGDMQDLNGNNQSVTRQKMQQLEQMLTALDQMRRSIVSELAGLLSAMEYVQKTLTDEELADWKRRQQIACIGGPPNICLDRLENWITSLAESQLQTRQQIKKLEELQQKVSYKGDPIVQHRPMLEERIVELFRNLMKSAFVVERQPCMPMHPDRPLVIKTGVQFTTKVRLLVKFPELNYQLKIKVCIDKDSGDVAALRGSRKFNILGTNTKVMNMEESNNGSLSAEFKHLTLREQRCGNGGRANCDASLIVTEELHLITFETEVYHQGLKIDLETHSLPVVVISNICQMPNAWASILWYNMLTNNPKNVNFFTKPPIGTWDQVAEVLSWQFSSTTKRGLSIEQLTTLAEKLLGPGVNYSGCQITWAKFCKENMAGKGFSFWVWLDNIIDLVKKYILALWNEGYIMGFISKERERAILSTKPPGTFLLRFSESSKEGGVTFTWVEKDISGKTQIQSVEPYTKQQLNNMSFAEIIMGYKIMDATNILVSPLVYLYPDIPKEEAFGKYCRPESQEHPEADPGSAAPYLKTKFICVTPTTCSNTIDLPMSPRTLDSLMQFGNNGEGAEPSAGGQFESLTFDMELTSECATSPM
# How it was run: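 HepG2 cells transiently transfected with multiple cis-element-driven reporter units report endogenous transcription factor activity. After 24 h compound exposure, reporter mRNA is measured by RT-PCR, 6-FAM labelling, HpaI digestion and capillary electrophoresis. Fitted bidirectionally versus DMSO.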
# [17] = ATG_TA_CIS: Attagene CIS-FACTORIAL HepG2 Assay for human TA Basal Promoter (AID 2282964); conditions: HepG2 Attagene CIS-factorial TA basal promoter reporter; actives raise or lower the signal
# How it was run: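 Transient MRTU transfection of HepG2 preceded 24 h compound exposure. Reporter mRNA levels were then read by RT-PCR with capillary electrophoresis, and this background-control endpoint was fitted bidirectionally to DMSO.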
# [18] = target: Hypoxia-inducible factor 1-alpha (Homo sapiens) (UniProt Q16665); assay: ATG_HIF1a_CIS: Attagene CIS-FACTORIAL HepG2 Assay for human Hypoxia Inducible Factor 1 (HIF1A) (AID 2282951); conditions: HepG2 Attagene cis-factorial HIF1a reporter transcription; actives raise or lower the signal
# Sequence of Hypoxia-inducible factor 1-alpha (Homo sapiens) (Q16665 whole entry, looked up): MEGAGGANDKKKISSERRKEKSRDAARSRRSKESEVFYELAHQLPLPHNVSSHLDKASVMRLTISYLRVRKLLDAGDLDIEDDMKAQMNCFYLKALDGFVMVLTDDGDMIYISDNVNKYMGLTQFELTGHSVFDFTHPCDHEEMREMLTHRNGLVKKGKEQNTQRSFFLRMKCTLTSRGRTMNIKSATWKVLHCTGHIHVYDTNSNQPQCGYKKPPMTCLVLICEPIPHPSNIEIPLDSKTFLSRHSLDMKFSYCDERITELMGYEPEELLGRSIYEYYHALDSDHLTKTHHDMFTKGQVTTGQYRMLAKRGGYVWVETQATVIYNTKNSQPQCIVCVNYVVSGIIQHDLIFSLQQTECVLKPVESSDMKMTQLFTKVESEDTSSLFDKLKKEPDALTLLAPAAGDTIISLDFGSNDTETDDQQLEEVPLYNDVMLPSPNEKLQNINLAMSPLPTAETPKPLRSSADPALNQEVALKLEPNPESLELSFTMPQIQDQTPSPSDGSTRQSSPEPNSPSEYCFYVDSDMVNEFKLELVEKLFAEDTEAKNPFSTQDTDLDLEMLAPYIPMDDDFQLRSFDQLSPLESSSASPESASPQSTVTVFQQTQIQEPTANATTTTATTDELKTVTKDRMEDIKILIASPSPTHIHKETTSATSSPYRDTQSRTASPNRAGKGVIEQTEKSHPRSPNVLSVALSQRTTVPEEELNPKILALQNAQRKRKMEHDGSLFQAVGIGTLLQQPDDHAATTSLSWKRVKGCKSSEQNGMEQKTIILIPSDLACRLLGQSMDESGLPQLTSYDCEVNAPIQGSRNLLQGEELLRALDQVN
# How it was run: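 Endogenous-TF cis reporter readout, human HepG2 cells, 24 h incubation; mRNA detected via RT-PCR and capillary electrophoresis fluorescence; DMSO-normalised bidirectional fitting.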
# [19] = ATG_PPRE_CIS: Attagene CIS-FACTORIAL HepG2 Assay for human Peroxisome Proliferator-activated Response Element (PPRE) (AID 2282958); conditions: HepG2 PPRE cis-element reporter, Attagene transcription factor profiling; actives raise or lower the signal
# How it was run: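 After human HepG2 hepatoma cells were transiently transfected with cis-promoter reporter constructs, they were exposed to test chemicals for 24 hours. Reporter RNA was then reverse-transcribed, PCR-amplified, FAM-labeled, HpaI-digested and quantified by capillary electrophoresis.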
# [20] = ATG_TCF_b_cat_CIS: Attagene CIS-FACTORIAL HepG2 Assay for human T-Cell-Factor with beta-catenin (TCF/b-cat) (AID 2282965); conditions: HepG2 TCF/beta-catenin cis-reporter transcription, actives raise or lower the signal
# How it was run: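 Cells of the HepG2 line carry transiently transfected reporter units whose promoters respond to endogenous factors. Twenty-four hours post-dosing, reporter mRNA induction is measured by fluorescent RT-PCR and capillary electrophoresis, with DMSO as baseline.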
smiles,measurement,setting,value
C/C(=N\NC(=O)Nc1cc(F)cc(F)c1)c1ncccc1C(=O)O,outcome,[1],inactive
same,outcome,[2],inactive
same,outcome,[3],inactive
same,outcome,[4],inactive
same,outcome,[5],inactive
same,outcome,[6],inactive
same,outcome,[7],inactive
same,outcome,[8],inactive
same,outcome,[9],inactive
same,outcome,[10],inactive
same,AC50,[11],172 µM (active)
same,outcome,[11],inactive
same,outcome,[12],inactive
same,outcome,[13],inactive
same,outcome,[14],inactive
same,outcome,[15],inactive
same,outcome,[16],inactive
same,outcome,[17],inactive
O=S(=O)(F)C(F)(F)C(F)(F)C(F)(F)C(F)(F)C(F)(F)C(F)(F)C(F)(F)C(F)(F)F,outcome,[1],inactive
same,outcome,[2],inactive
same,outcome,[3],inactive
same,outcome,[4],inactive
same,outcome,[5],inactive
same,outcome,[18],inactive
same,outcome,[6],inactive
same,outcome,[7],inactive
same,outcome,[8],inactive
same,outcome,[9],inactive
same,outcome,[10],inactive
same,outcome,[19],inactive
same,outcome,[12],inactive
same,outcome,[13],inactive
same,outcome,[14],inactive
same,outcome,[16],inactive
same,outcome,[17],inactive
same,outcome,[20],inactive
CCCCc1ccc(O)cc1,outcome,[1],inactive
same,outcome,[2],inactive
same,outcome,[3],inactive
same,outcome,[4],inactive
same,outcome,[5],inactive
same,outcome,[6],inactive
same,AC50,[7],139 µM (active)
same,outcome,[8],inactive
same,outcome,[9],inactive
same,outcome,[10],inactive
same,outcome,[11],inactive
same,outcome,[19],inactive
same,outcome,[12],inactive
same,outcome,[13],inactive
same,outcome,[14],inactive
same,outcome,[15],inactive
same,outcome,[16],inactive
same,outcome,[17],inactive
same,outcome,[20],inactive
CCOP(=S)(OCC)SCS(=O)(=O)CC,outcome,[1],inactive
same,outcome,[2],inactive
same,outcome,[3],inactive
same,outcome,[4],inactive
same,outcome,[5],inactive
same,outcome,[18],inactive
same,outcome,[6],inactive
same,outcome,[7],inactive
same,outcome,[8],inactive
same,outcome,[9],inactive
same,outcome,[10],inactive
same,outcome,[19],inactive
same,outcome,[13],inactive
same,outcome,[14],inactive
same,outcome,[15],inactive
same,outcome,[16],inactive
same,outcome,[17],inactive
same,outcome,[20],inactive
O=P1(N(CCCl)CCCl)NCCCO1 (configuration not stated),outcome,[1],inactive
same,outcome,[2],inactive
same,outcome,[3],inactive
same,outcome,[4],inactive
same,outcome,[5],inactive
same,outcome,[6],inactive
same,outcome,[7],inactive
same,outcome,[8],inactive
same,outcome,[9],inactive
same,outcome,[10],inactive
same,outcome,[11],inactive
same,outcome,[19],inactive
same,outcome,[12],inactive
same,outcome,[13],inactive
same,outcome,[14],inactive
same,outcome,[16],inactive
same,outcome,[17],inactive
same,outcome,[20],inactive
CC(C)(C)N(NC(=O)c1ccc(Cl)cc1)C(=O)c1ccccc1,outcome,[1],inactive
same,outcome,[2],inactive
same,outcome,[3],inactive
same,outcome,[4],inactive
same,outcome,[5],inactive
same,outcome,[18],inactive
same,outcome,[6],inactive
same,outcome,[7],inactive
same,outcome,[8],inactive
same,outcome,[9],inactive
same,outcome,[10],inactive
same,outcome,[12],inactive
same,outcome,[13],inactive
same,outcome,[14],inactive
same,outcome,[16],inactive
same,outcome,[17],inactive
CCOP(=S)(OCC)SCSCC,outcome,[1],inactive
same,outcome,[2],inactive
same,outcome,[3],inactive
same,outcome,[4],inactive
same,outcome,[5],inactive
same,outcome,[18],inactive
same,outcome,[6],inactive
same,outcome,[7],inactive
same,AC50,[8],151 µM (active)
same,outcome,[10],inactive
same,AC50,[11],11.7 µM (active)
same,AC50,[19],176 µM (active)
same,outcome,[13],inactive
same,outcome,[14],inactive
same,outcome,[16],inactive
same,outcome,[17],inactive
NNC(N)=S,outcome,[1],inactive
same,outcome,[2],inactive
same,outcome,[3],inactive
same,outcome,[4],inactive
same,outcome,[5],inactive
same,outcome,[6],inactive
same,outcome,[7],inactive
same,outcome,[8],inactive
same,outcome,[9],inactive
same,outcome,[10],inactive
same,outcome,[11],inactive
same,outcome,[19],inactive
same,outcome,[12],inactive
same,outcome,[13],inactive
same,outcome,[14],inactive
same,outcome,[15],inactive
same,outcome,[16],inactive
same,outcome,[17],inactive
same,outcome,[20],inactive
